# Reference: PubChem BioAssay (NCATS)
# Inconclusive results are not listed. A call without a number means that no potency is given here. The source made the active and inactive calls. Unless noted, calls follow the shape of the full dose curve.
# Tested on: not listed separately
# Assay: qHTS for Inhibitors of the Functional Ribonucleoprotein Complex (vRNP) of Lymphocytic Choriomeningitis Arenaviruses (LCMV): Viability assay - alamar blue signal for LCMV Primary Screen (AID 1347085; calls by dose curve; tested in HEK293 reporter line; also: nearly all actives have a fitted effect of over 80% in size)
# Details: alamar blue viability counter-screen, LCMV vRNP screen cells; series mostly up to 57.5 µM
row,Structure (SMILES),Potency
1,NC(=O)CC[C@@H](N)C(=O)O,inactive
2,NC(N)=N/N=C/c1c(Cl)cccc1Cl,inactive
3,CCn1c(=O)c2c(nc(C=Cc3ccc(OC)c(OC)c3)n2C)n(CC)c1=O,inactive
4,CC[N+](CC)(CC)CCOC(=O)C(C1CCCC1)C1CCCC1,inactive
5,CCN(CC)CC(=O)Nc1c(C)cccc1C(=O)OC,inactive
6,Cc1cc(=O)oc2cc(O)ccc12,inactive
7,CCCC(C(=O)OCCN(CC)CC)(c1ccccc1)c1ccccc1,inactive
8,O=C(Nc1ccc(S(=O)(=O)N2CCOCC2)cc1)c1cc(Cl)ccc1NS(=O)(=O)c1ccc(Cl)s1,inactive
9,NCC1CCC(C(=O)Oc2ccc(CCC(=O)O)cc2)CC1 (stereo not drawn),inactive
10,O=C(OCc1ccccc1)c1ccc(O)cc1,inactive
11,CC(=O)[C@H]1CC[C@H]2[C@@H]3CC=C4C[C@@H](O)CC[C@]4(C)[C@H]3CC[C@]12C,inactive
12,O=C(O)[C@H](O)[C@@H](O)[C@H](O[C@@H]1O[C@H](CO)[C@H](O)[C@H](O)[C@H]1O)[C@H](O)CO,inactive
13,O=C(NCC1CN(c2ccc(N3CCOCC3=O)cc2)C(=O)O1)c1ccc(Cl)s1 (stereo not drawn),inactive
14,CCOC(=O)N1CCC(Nc2ccc(Cl)cc2N)CC1,inactive
15,CN1CCN(C2=Nc3cc(F)ccc3Cc3ccccc32)CC1,inactive
16,CCOc1ccc(NC(C)=O)cc1,inactive
17,CC(C)(C)C(=O)C(Oc1ccc(Cl)cc1)n1ccnc1 (stereo not drawn),inactive
18,Fc1ccc(C(c2ccc(F)cc2)N2CCN(C/C=C/c3ccccc3)CC2)cc1,inactive
19,Cn1cc(C(=O)[C@@H]2CCc3nc[nH]c3C2)c2ccccc21,inactive
20,O=C(O)CNC(=O)c1ccccc1I,inactive

row,Structure (SMILES),Potency
1,CN(C)CCN1C(=O)c2ccccc2N(C)c2ccccc21,inactive
2,CCCCCN(CCCCC)C(=O)C(CCC(=O)O)NC(=O)c1ccc(Cl)c(Cl)c1 (stereo not drawn),inactive
3,Cc1nc2sccn2c(=O)c1CCN1CCC(=C(c2ccc(F)cc2)c2ccc(F)cc2)CC1,inactive
4,CCC1NC(=O)c2cc(S(N)(=O)=O)c(Cl)cc2N1 (stereo not drawn),inactive
5,CCCc1ncc(C(=O)O)s1,inactive
6,C[C@]12CC[C@@H]3c4ccc(O)cc4CC[C@H]3[C@@H]1C[C@@H](O)[C@@H]2O,inactive
7,Cc1ccc(Nc2c(F)cccc2Cl)c(CC(=O)O)c1,inactive
8,CC(C)(C)c1nnc(NS(=O)(=O)c2ccc(N)cc2)s1,inactive
9,CN(C)C(=O)Nc1ccc(Cl)c(Cl)c1,inactive
10,O=C1C(CCS(=O)c2ccccc2)C(=O)N(c2ccccc2)N1c1ccccc1 (stereo not drawn),inactive
11,C[C@H](CCC(=O)O)[C@H]1CC[C@H]2[C@@H]3C(=O)C[C@@H]4CC(=O)CC[C@]4(C)[C@H]3CC(=O)[C@]12C,inactive
12,c1cnc(N2CCN(Cc3ccc4c(c3)OCO4)CC2)nc1,inactive
13,c1ccc2c(c1)CCc1ccccc1N2,inactive
14,CCCOC(=O)c1ccc(N)cc1,inactive
15,CC1=C(CC(=O)O)c2cc(F)ccc2/C1=C\c1ccc(S(C)=O)cc1 (stereo not drawn),inactive
16,CC1CC(=O)NN=C1c1ccc(NCC(C)(C)NCC(O)COc2cc(Cl)ccc2C#N)cc1 (stereo not drawn),inactive
17,COc1ccccc1N1CCN(CCCNc2cc(=O)n(C)c(=O)n2C)CC1,inactive
18,CCOC(=O)OCC/C(SC(=O)OCC)=C(\C)N(C=O)Cc1cnc(C)nc1N,inactive
19,O=[N+]([O-])c1nccn1CO[C@@H](CO)[C@H](O)CO,inactive

# Target: Nucleoprotein (Lymphocytic choriomeningitis virus (strain Armstrong)) (UniProt P09992)
# Assay: qHTS for Inhibitors of the Functional Ribonucleoprotein Complex (vRNP) of Lymphocytic Choriomeningitis Arenaviruses (LCMV): LCMV Primary Screen - GLuc reporter signal (AID 1347086); also: nearly all actives have a fitted effect of over 70% in size
# Details: LCMV minigenome vRNP cell assay, Gaussia luciferase reporter; series mostly up to 57.5 µM
# Chain of Nucleoprotein (Lymphocytic choriomeningitis virus (strain Armstrong)) (P09992 whole entry, looked up): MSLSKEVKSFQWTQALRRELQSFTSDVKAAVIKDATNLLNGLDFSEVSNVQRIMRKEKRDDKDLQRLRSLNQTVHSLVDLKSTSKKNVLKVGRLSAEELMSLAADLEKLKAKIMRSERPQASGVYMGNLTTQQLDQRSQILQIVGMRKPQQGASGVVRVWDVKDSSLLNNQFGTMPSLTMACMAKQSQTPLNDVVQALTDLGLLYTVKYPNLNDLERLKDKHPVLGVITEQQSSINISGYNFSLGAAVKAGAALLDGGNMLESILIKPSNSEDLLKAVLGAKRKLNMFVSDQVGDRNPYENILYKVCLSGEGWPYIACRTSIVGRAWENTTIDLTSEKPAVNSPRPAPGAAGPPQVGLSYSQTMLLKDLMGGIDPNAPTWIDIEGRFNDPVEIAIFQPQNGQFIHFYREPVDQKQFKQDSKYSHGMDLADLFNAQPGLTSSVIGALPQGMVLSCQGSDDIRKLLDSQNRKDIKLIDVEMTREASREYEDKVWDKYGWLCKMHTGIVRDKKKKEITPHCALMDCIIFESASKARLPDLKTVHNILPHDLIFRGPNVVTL
row,Structure (SMILES),Potency
1,NC(=O)CC[C@@H](N)C(=O)O,inactive
2,NC(N)=N/N=C/c1c(Cl)cccc1Cl,inactive
3,CCn1c(=O)c2c(nc(C=Cc3ccc(OC)c(OC)c3)n2C)n(CC)c1=O,inactive
4,CC[N+](CC)(CC)CCOC(=O)C(C1CCCC1)C1CCCC1,inactive
5,CCN(CC)CC(=O)Nc1c(C)cccc1C(=O)OC,inactive
6,Cc1cc(=O)oc2cc(O)ccc12,inactive
7,CCCC(C(=O)OCCN(CC)CC)(c1ccccc1)c1ccccc1,inactive
8,O=C(Nc1ccc(S(=O)(=O)N2CCOCC2)cc1)c1cc(Cl)ccc1NS(=O)(=O)c1ccc(Cl)s1,inactive
9,NCC1CCC(C(=O)Oc2ccc(CCC(=O)O)cc2)CC1 (stereo not drawn),inactive
10,O=C(OCc1ccccc1)c1ccc(O)cc1,inactive
11,CC(=O)[C@H]1CC[C@H]2[C@@H]3CC=C4C[C@@H](O)CC[C@]4(C)[C@H]3CC[C@]12C,inactive
12,O=C(O)[C@H](O)[C@@H](O)[C@H](O[C@@H]1O[C@H](CO)[C@H](O)[C@H](O)[C@H]1O)[C@H](O)CO,inactive
13,O=C(NCC1CN(c2ccc(N3CCOCC3=O)cc2)C(=O)O1)c1ccc(Cl)s1 (stereo not drawn),inactive
14,CCOC(=O)N1CCC(Nc2ccc(Cl)cc2N)CC1,inactive
15,CN1CCN(C2=Nc3cc(F)ccc3Cc3ccccc32)CC1,inactive
16,CCOc1ccc(NC(C)=O)cc1,inactive
17,CC(C)(C)C(=O)C(Oc1ccc(Cl)cc1)n1ccnc1 (stereo not drawn),inactive
18,Fc1ccc(C(c2ccc(F)cc2)N2CCN(C/C=C/c3ccccc3)CC2)cc1,inactive
19,Cn1cc(C(=O)[C@@H]2CCc3nc[nH]c3C2)c2ccccc21,inactive
20,O=C(O)CNC(=O)c1ccccc1I,inactive

row,Structure (SMILES),Potency
1,CN(C)CCN1C(=O)c2ccccc2N(C)c2ccccc21,inactive
2,CCCCCN(CCCCC)C(=O)C(CCC(=O)O)NC(=O)c1ccc(Cl)c(Cl)c1 (stereo not drawn),inactive
3,Cc1nc2sccn2c(=O)c1CCN1CCC(=C(c2ccc(F)cc2)c2ccc(F)cc2)CC1,inactive
4,CCC1NC(=O)c2cc(S(N)(=O)=O)c(Cl)cc2N1 (stereo not drawn),inactive
5,CCCc1ncc(C(=O)O)s1,inactive
6,C[C@]12CC[C@@H]3c4ccc(O)cc4CC[C@H]3[C@@H]1C[C@@H](O)[C@@H]2O,inactive
7,Cc1ccc(Nc2c(F)cccc2Cl)c(CC(=O)O)c1,inactive
8,CC(C)(C)c1nnc(NS(=O)(=O)c2ccc(N)cc2)s1,inactive
9,CN(C)C(=O)Nc1ccc(Cl)c(Cl)c1,inactive
10,O=C1C(CCS(=O)c2ccccc2)C(=O)N(c2ccccc2)N1c1ccccc1 (stereo not drawn),inactive
11,C[C@H](CCC(=O)O)[C@H]1CC[C@H]2[C@@H]3C(=O)C[C@@H]4CC(=O)CC[C@]4(C)[C@H]3CC(=O)[C@]12C,inactive
12,c1cnc(N2CCN(Cc3ccc4c(c3)OCO4)CC2)nc1,inactive
13,c1ccc2c(c1)CCc1ccccc1N2,inactive
14,CCCOC(=O)c1ccc(N)cc1,inactive
15,CC1=C(CC(=O)O)c2cc(F)ccc2/C1=C\c1ccc(S(C)=O)cc1 (stereo not drawn),inactive
16,CC1CC(=O)NN=C1c1ccc(NCC(C)(C)NCC(O)COc2cc(Cl)ccc2C#N)cc1 (stereo not drawn),inactive
17,COc1ccccc1N1CCN(CCCNc2cc(=O)n(C)c(=O)n2C)CC1,inactive
18,CCOC(=O)OCC/C(SC(=O)OCC)=C(\C)N(C=O)Cc1cnc(C)nc1N,inactive
19,O=[N+]([O-])c1nccn1CO[C@@H](CO)[C@H](O)CO,inactive
